The values that follow come from ChEMBL document CHEMBL3988442, “University of Dundee, Small-Polar-MMV Screening Library” (2021).

In this assay the target is AMP-activated protein kinase, AMPK (Homo sapiens) (UniProt P54646+O43741+P54619+Q9UGJ0+Q9Y478+Q13131+Q9UGI9). Description: AMP-dependent Kinase enzyme assay. An in vitro enzyme assay that detects ADP turnover that is directly proportional to AMPK activity. This uses naive AMPK that is activated during the assay with MK-8722. The class given is functional. Also noted: scale not given: direction of the effect not stated beside the values. The following applies: 30 µM.
Regarding `O=C(NCc1nnc2n1CCC2)c1cn(-c2ccccc2Br)nn1`, the Percent Effect was 12%.

For the molecule `COc1cccc(-c2ncc(CN3CCOCC(O)C3)s2)c1` (stereo not given), the Percent Effect was determined as 2.77%.

For `O=c1[nH]nc(CNCc2ccc(OC34CCCN(CC3)C4)cc2)[nH]1` (stereo not given), the Percent Effect is -7.25%.

Take `CCn1nc(C)c(NC(=O)CN(C)C(C)c2ccon2)c1C` (stereo not given): the Percent Effect is -1.21%.

On to `CN1N=C(C(=O)NCCc2ccc(OC3CCCC3)cc2)CCC1=O`, for which the Percent Effect is -0.783%.

In the case of `CS(=O)(=O)NCC1Cc2ccccc2O1` (stereo not given), the Percent Effect was -1.87%.

As for `CCCN1CCC(N(C)C(=O)c2cc(C)nc3cc(F)ccc23)CC1`, the Percent Effect was -6.76%.

Turning to `COc1ccc(OC2CCN(C(=O)c3ccc(C(C)=O)s3)CC2)cc1`, the Percent Effect is -2.68%.

As for `CNC(=O)COC(=O)c1ccn(-c2ccc(Cl)c(Cl)c2)n1`, the Percent Effect turned out to be 1.87%.

In the case of `CN1CCN(c2ccc(F)cc2NC(=O)NCc2ccon2)CC1`, the Percent Effect was found to be 4.16%.

As for `COc1cccc2ccc(N3CCC(O)(C(=O)O)CC3)nc12`, the Percent Effect amounted to 1.15%.

In the case of `O=C(NCc1nnc2n1CCC2)c1cccc(Br)c1`, the Percent Effect was determined as 3.99%.

Take `CC(C)OCCS(=O)(=O)N1CCN(Cc2cccn2C)CC1`: the Percent Effect is -4.58%.

In the case of `CN1CCCC(CCC(=O)NCCc2nnc(N)s2)C1` (stereo not given), the Percent Effect was -1.67%.

In the case of `Cc1ccc(N2C[C@@H]3CN(C(=O)NC4CCCC4)C[C@]3(C(=O)O)C2)nn1`, the Percent Effect was -1.71%.

For `COCCCC1(CO)CCCN(C(=O)c2cnc(C3CC3)nc2)C1` (stereo not given), the Percent Effect turned out to be 2.98%.

In the case of `CNS(=O)(=O)c1c(C)sc2ccccc12`, the Percent Effect is 7.5%.

As for `c1ccc2oc(N3CCC(c4nncn4C4CC4)CC3)nc2c1`, the Percent Effect turned out to be 8.44%.

Regarding `Oc1ccc(Br)c(CNc2cccc(-c3nnc[nH]3)c2)c1`, the Percent Effect was 23.8%.

Take `COc1ccccc1CNC(=O)C(C)N1CC(n2nc(C)cc2C)C1` (stereo not given): the Percent Effect is 3.14%.
